Test results taken from ChEMBL document CHEMBL3988442, “University of Dundee, Small-Polar-MMV Screening Library” (2021).
The campaign covered roughly 69,000 compounds. About 420 (0.61%) showed an effect of 50% or more. This excerpt belongs to a sample that is enriched for strong results.

What follows are compounds tested against T1, Histidine--tRNA ligase (Leishmania infantum) (UniProt A4I591) (assay: Leishmania infantum Histidine tRNA synthetase (LdHisRS)). Settings: 30 µM.
T1 sequence (whole entry): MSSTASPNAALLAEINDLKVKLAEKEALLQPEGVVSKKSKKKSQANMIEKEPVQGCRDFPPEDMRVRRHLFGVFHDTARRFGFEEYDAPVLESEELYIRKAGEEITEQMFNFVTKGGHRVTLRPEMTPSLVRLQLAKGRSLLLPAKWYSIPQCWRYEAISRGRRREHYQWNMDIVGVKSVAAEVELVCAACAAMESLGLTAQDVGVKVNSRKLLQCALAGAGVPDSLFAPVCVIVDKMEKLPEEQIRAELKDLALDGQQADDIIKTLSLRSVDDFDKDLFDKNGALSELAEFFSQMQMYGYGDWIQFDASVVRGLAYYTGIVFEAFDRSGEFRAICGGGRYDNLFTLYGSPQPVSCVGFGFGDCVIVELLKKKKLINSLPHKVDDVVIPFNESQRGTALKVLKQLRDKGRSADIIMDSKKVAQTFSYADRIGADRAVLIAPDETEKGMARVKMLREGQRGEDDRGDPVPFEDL
Type: functional
Parameters: scale not given: in the data most compounds retested in dose-response had high values
For `c1ccc(-c2nnc(CN3C[C@@H]4CC[C@H](C3)N(CC3CCC3)C4)o2)cc1`, the Percent Effect was 21.3%. With `CNC(=O)[C@H]1C[C@@H]2CN(S(=O)(=O)c3cccc(F)c3)C[C@@H]2N1C` the Percent Effect was 28.6%. Work on `O=C1CC(c2cccnc2)c2c(c(C(=O)O)cn2-c2ccc(Cl)cc2)N1` (stereo unspecified) yielded a Percent Effect of 27.2%. `Cn1c(=O)c2c(n3ncnc13)NC(=O)CC2c1ccc(F)cc1` (stereo unspecified) was tested, and the Percent Effect was 6.9%. `CCc1nccn1-c1cccc(C2CCCN(C3CCCCC3)C2)n1` (stereo unspecified) was tested, and the Percent Effect was 42%. `Cn1ccc(NC(=O)Cc2cccc(F)c2)n1` showed a Percent Effect of 15.4%. Work on `Cn1cccc1C(=O)N1CC[C@H]2[C@H]1CCN2CC1CCOCC1` yielded a Percent Effect of 24.6%. `CN(C)C(=O)N1C[C@@H]2CC[C@H](C1)N(Cc1ccc3nsnc3c1)C2` showed a Percent Effect of 24%. With `O=C(c1cncc(N2CCCC3(CCNCC3)CC2)n1)N1CCCCC1` the Percent Effect was 31.7%. `O=C1CCCC2=C1C(c1ccc(F)cc1F)Nc1nonc1N2` (stereo unspecified) gave a Percent Effect of 14.6%. Work on `Cc1ccccc1OCC1CCCN(c2cc(N)nc(N)n2)C1` (stereo unspecified) yielded a Percent Effect of 72.3%. `Cc1noc(C(C)Nc2ccc3oc(=O)[nH]c3c2)n1` (stereo unspecified) gave a Percent Effect of 16.4%. `CN(Cc1nc(N)c2ccccc2n1)CC1CCCN1c1cccnn1` (stereo unspecified) showed a Percent Effect of 21.3%. For `O=C(c1ccc(F)cc1)N1C[C@H]2CCC[C@@]2(COCc2ccncc2)C1`, the Percent Effect was 18.6%. For `Cc1ccccc1C(=O)NCc1ccc(N2CCNC(=O)C2)cc1`, the Percent Effect was 44.2%. Work on `c1ccc(-n2ccc(CNCC3CCCN3c3cccnn3)n2)cc1` (stereo unspecified) yielded a Percent Effect of 25.4%. In the case of `Cc1ccc([C@@]2(O)CC[C@@H]3CN(S(=O)(=O)c4cn(C)nc4C)C[C@@H]32)cc1`, the Percent Effect is reported as -15.8%. With `COc1cc(-n2cc(CCO)cn2)ccc1NC(C)=O` the Percent Effect was 31.6%. `CC(=O)N1CCO[C@@H]2CN(S(=O)(=O)c3cccs3)CC[C@@H]2C1` showed a Percent Effect of 5.66%. Compound `O=C1CC(c2ccc(C(=O)O)cc2)c2ncn(-c3cccc(Cl)c3)c2N1` (stereo unspecified) has a Percent Effect of 51.7%. `CC(CCc1ccccc1)NC(=O)CN1CCOCC1` (stereo unspecified) gave a Percent Effect of 1.49%. `CN1CCCc2cc(-c3cncn3CCNC3CCS(=O)(=O)C3)ccc21` (stereo unspecified) gave a Percent Effect of 26.8%. `Cc1noc(C(C)Nc2ccc3oc(C)nc3c2)n1` (stereo unspecified) showed a Percent Effect of 106%. With `Cc1cc2nc(SCC(=O)N3CCCCC3)n(C)c(=O)c2[nH]1` the Percent Effect was 10.5%. Compound `COc1ncc(-c2cc(NC3CCCC3)nc3[nH]ccc23)c(OC)n1` has a Percent Effect of 21.3%. Compound `COc1cc(N2C[C@H](C(=O)N3CCCC3)[C@@H]3CCO[C@@H]3C2)ncn1` has a Percent Effect of 8.06%. In the case of `O=C(NCc1ccco1)[C@H]1COC[C@H]2CN(Cc3ccccn3)C[C@H]21`, the Percent Effect is reported as 14%. With `CC(=O)N1[C@H](CN(C)C)C[C@@H]2CN(c3ncc(F)cn3)CC[C@@H]21` the Percent Effect was 14.5%. Compound `COCCCN1CCc2cncnc2C1` has a Percent Effect of 50.6%. For `Cn1cccc1C(=O)N1C[C@@H]2CCCO[C@@H]2[C@H](N2CCOCC2)C1`, the Percent Effect was 17.5%. Compound `Cc1ccccc1CCC1CCCN(C(=O)Cc2cc(=O)[nH]c(N)n2)C1` (stereo unspecified) has a Percent Effect of 18.3%. With `NC[C@H]1CC[C@H](C(NC(=O)C2CC2)c2ccccn2)CC1` (stereo partly specified) the Percent Effect was 18.8%. `Cc1ccc(C(=O)N2C[C@@H]3CC[C@H](C2)N(CC2CCC2)C3)s1` was tested, and the Percent Effect was 21.9%. In the case of `CNC(=O)[C@@H]1COC[C@H]2CN(C(=O)c3ccc(OC)cc3)C[C@H]21`, the Percent Effect is reported as 8.77%. With `Cc1ccc(NC2CCN(C(=O)CCc3ccco3)CC2)nn1` the Percent Effect was 27.7%. In the case of `Cn1cccc(NC(=O)COc2ccc(Cl)cc2)c1=O`, the Percent Effect is reported as 34.5%. `CC(C)OCCN1CCc2cncnc2C1` was tested, and the Percent Effect was 37.1%. With `COc1ccc(Oc2cc(CN)ccn2)cc1` the Percent Effect was 32.5%. `CNc1nc2c(s1)C(c1ccc(F)cc1Cl)CC(=O)N2` (stereo unspecified) gave a Percent Effect of 7.5%. `COc1ccc(Oc2ncccc2F)cc1CN1CCCC1` gave a Percent Effect of 15.8%. `CN(CCO)Cc1nnc(C2CCN(C[C@H]3[C@@H]4CNC[C@@H]43)CC2)n1C` was tested, and the Percent Effect was 9.38%. `Cc1csc(CN2CC[C@H]3C(=O)N(c4cccnc4)CCO[C@H]3C2)n1` showed a Percent Effect of 23.1%. `Cn1ccc2c(-c3cc(N4CCOCC4)ncn3)ccnc21` was tested, and the Percent Effect was 9.52%. `NC1CCN(C2CCN(c3ccc(-c4ccco4)cc3)CC2)CC1` was tested, and the Percent Effect was 54.8%. In the case of `Cc1nc(-c2ccoc2)n(CC(=O)N(C)CC(C)C)c1C`, the Percent Effect is reported as 15.8%. For `c1cncc(NCCNC2CCSC2)c1` (stereo unspecified), the Percent Effect was 62.9%. For `CS(=O)(=O)N[C@H]1COC[C@@H]2CN(Cc3ccco3)C[C@@H]21`, the Percent Effect was -1.39%. `O=C([C@@H]1C[C@@H]2CCN(C3CCOCC3)C[C@@H]2O1)N1CCOCC1` showed a Percent Effect of 8.33%. Compound `CNC(=O)N1CCC2(CC1)CC[C@@]1(C(=O)NC)CN(S(C)(=O)=O)C[C@@H]21` has a Percent Effect of 9.72%. Compound `Cc1nnc(N2C[C@H](C(=O)NCC3CC3)[C@@H]3CCO[C@@H]3C2)s1` has a Percent Effect of 2.91%. For `Cc1nnc([C@@H]2CCO[C@@H]3CCN(C(=O)Cc4ccccn4)C[C@@H]32)o1`, the Percent Effect was 15.8%. In the case of `COCc1nc2cc(NCc3scnc3C)ccc2o1`, the Percent Effect is reported as 54.5%. `O=C(c1ccco1)N1C[C@H]2CCCN(Cc3ccc(F)cc3)[C@H]2C1` gave a Percent Effect of 10.9%. In the case of `Cc1nnsc1CN1C[C@H]2CC[C@@H]1CN(Cc1ccc(F)cc1)C2`, the Percent Effect is reported as 8.33%. `CCCc1ccc(S(=O)(=O)Nc2ccc(=O)n(C)c2)cc1` gave a Percent Effect of 29.1%. `c1ncc2c(n1)CN(Cc1nc(-c3ccoc3)no1)CC2` was tested, and the Percent Effect was 34.9%. `Cc1nnc(NC(=O)CN2CCc3nn(C)c(=O)cc3C2)s1` showed a Percent Effect of 9.62%. For `COc1cccc(C2CC(=O)Nc3nc(N4CCOCC4)sc32)c1OC` (stereo unspecified), the Percent Effect was 111%. Compound `Cc1csc(CN(C)C(C)C(=O)N2CCc3ccccc3C2)n1` (stereo unspecified) has a Percent Effect of 55.8%. `Cc1cc(C(=O)N2CC[C@@H]3CO[C@@H](CN4CCCC4)[C@@H]3C2)no1` was tested, and the Percent Effect was -2.63%. With `Cc1ccc(C(=O)N2[C@@H]3CC[C@H]2CN(C)C(=O)C3)c(=O)[nH]1` the Percent Effect was 15.9%. `Cc1ccccc1-c1noc(CN2CCc3nn(C)c(=O)cc3C2)n1` showed a Percent Effect of 103%. For `CCCn1cc(NC(=O)c2ccncc2)ccc1=O`, the Percent Effect was 104%. Compound `O=C(NCC1CC1)[C@H]1C[C@H]2OCC[C@H]2N(Cc2ccsc2)C1` has a Percent Effect of 0%. In the case of `O=C(NC[C@H]1CC[C@H](c2ccnc3ncnn32)CC1)c1ccccn1`, the Percent Effect is reported as 7.04%. `CCCN(C(=O)c1cccnc1)c1nc2c(s1)CCc1c-2cnn1C` was tested, and the Percent Effect was 101%.
